Compounds without any hit were thinned out: in the full panel of roughly 79,000, 15% have a hit. Active and inactive are the calls of the source. No stated cut-off is given here; in the data, active means growth inhibition above about 70%; inactive means the rest.
Assays:
[1] = NCI Yeast Anticancer Drug Screen. Data for the rad50 strain (AID 155);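 further: 0% = growth of vehicle-only cultures of the same strain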; details: S. cerevisiae rad50 strain growth inhibition, stronger effect = higher value
In short: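 Readout: growth inhibition relative to vehicle-treated cultures. Compound exposure was carried out in a genetically defined yeast strain deficient in DNA damage repair.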

[2] = NCI Yeast Anticancer Drug Screen. Data for the mec2-1 strain (AID 157); details: S. cerevisiae mec2-1 strain, stronger effect = higher value
In short: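 mec2-1 yeast strain, carrying an alteration in DNA damage repair or cell cycle control, was exposed to compounds; growth inhibition was measured relative to vehicle-treated controls.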

[3] = NCI Yeast Anticancer Drug Screen. Data for the sgs1 mgt1 strain (AID 161);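 further: 0% = growth of cultures given vehicle only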; details: S. cerevisiae sgs1 mgt1 strain, stronger effect = higher value
In short: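 Compounds are added to genetically altered yeast, and growth is compared with cultures given vehicle alone to give percent inhibition.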

[4] = NCI Yeast Anticancer Drug Screen. Data for the cln2 rad14 strain (AID 165);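 further: 0% = growth equal to vehicle treated cultures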; details: S. cerevisiae cln2 rad14 strain, stronger effect = higher value
In short: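 Yeast carrying cln2 and rad14 alterations (cell cycle control and DNA damage repair) were exposed to compounds. Growth inhibition was measured against vehicle-treated controls.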

[5] = NCI Yeast Anticancer Drug Screen. Data for the bub3 strain (AID 167); details: S. cerevisiae bub3 mutant strain, stronger effect = higher value
In short: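 Readout: yeast growth inhibition, expressed relative to vehicle-only wells. The test organism is a mutant strain from a panel with lesions in DNA repair or checkpoint genes.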

[6] = NCI Yeast Anticancer Drug Screen. Data for the mlh1 rad18 strain (AID 175); details: S. cerevisiae mlh1 rad18 strain growth inhibition, stronger effect = higher value
In short: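 Growth inhibition of the yeast strain was measured after compound exposure and expressed relative to vehicle-treated controls. The strain carries defined defects in DNA damage repair.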

[7] = at 5.0 µM (retest, dose inferred, filed as 0.5)
[8] = at 50.0 µM (retest, dose inferred, filed as 5.0)

Measured: growth inhibition

CC(=O)Nc1cc(Cl)c2c(c1)C(=O)c1ccccc1-2
active: [1]; [8] 82% | [1]; at 50.0 µM 91.8% | [3]; [8] 77% | [6]; [8] 79%
inactive: [1]; [7] 64% | [2]; [7] 34% | [2]; [8] 61% | [2]; at 50.0 µM 14.6% | [3]; [7] 43% | [3]; at 50.0 µM 35.6% | [4]; [7] 24% | [4]; [8] 35% | [4]; at 50.0 µM -23.4% | [5]; [7] 14% | [5]; [8] 38% | [5]; at 50.0 µM 19.1% | [6]; [7] 41% | [6]; at 50.0 µM 33%

CC[Si](CC)(CC)c1ccc(CCNCCS)s1
active: [1]; [8] 96% | [1]; at 50.0 µM 97.4% | [2]; [8] 99% | [2]; at 50.0 µM 98.7% | [3]; [8] 98% | [3]; at 50.0 µM 98.2% | [4]; [8] 97% | [4]; at 50.0 µM 98% | [5]; [8] 99% | [5]; at 50.0 µM 98.4% | [6]; [8] 97% | [6]; at 50.0 µM 98.3%
inactive: [1]; [7] -1% | [2]; [7] 32% | [3]; [7] 52% | [4]; [7] 8% | [5]; [7] 19% | [6]; [7] 49%

COC(=O)C12OCC34C(CC5C(C)C6=CC(=O)OC6=CC5(C)C3C(O)C1O)OC(=O)C(OC(C)=O)C24 (configuration not stated)
inactive: [1]; [7] 69% | [2]; [7] 66% | [3]; [7] 63% | [4]; [7] 64% | [5]; [7] 68% | [6]; at 50.0 µM -22%
active: [1]; [8] 99% | [1]; at 50.0 µM 91.6% | [2]; [8] 99% | [2]; at 50.0 µM 93.4% | [3]; [8] 99% | [3]; at 50.0 µM 92.2% | [4]; [8] 99% | [4]; at 50.0 µM 91.7% | [5]; [8] 99% | [5]; at 50.0 µM 92.5% | [6]; [7] 79% | [6]; [8] 99%

Cc1ccccc1NC(=S)N/N=C(/c1ccccc1)c1ccccn1
active: [1]; [8] 94% | [2]; [8] 92% | [3]; [8] 92% | [4]; [8] 91% | [5]; [8] 92% | [5]; at 50.0 µM 76.3% | [6]; [8] 92% | [6]; at 50.0 µM 75.4%
inactive: [1]; [7] 5% | [1]; at 50.0 µM 53.9% | [2]; [7] -17% | [2]; at 50.0 µM 61% | [3]; [7] 26% | [3]; at 50.0 µM 69.7% | [4]; [7] -38% | [4]; at 50.0 µM 68.4% | [5]; [7] -47% | [6]; [7] 26%

CN1C(OCc2ccccc2)c2c(ccc3c2OCO3)C2C=Cc3cc4c(cc3C21)OCO4 (configuration not stated)
active: [1]; [8] 99% | [1]; at 50.0 µM 92.8% | [2]; [8] 99% | [2]; at 50.0 µM 93.2% | [3]; [7] 96% | [3]; [8] 100% | [3]; at 50.0 µM 93% | [4]; [7] 89% | [4]; [8] 98% | [4]; at 50.0 µM 92.7% | [5]; [7] 93% | [5]; [8] 99% | [5]; at 50.0 µM 91.8% | [6]; [7] 96% | [6]; [8] 99% | [6]; at 50.0 µM 91.1%
inactive: [1]; [7] 47% | [2]; [7] 39%

NC1=NC(c2ccccc2)CC(c2cc(Cl)cc(Br)c2O)=N1 (configuration not stated)
inactive: [1]; [7] 0% | [1]; [8] 25% | [1]; at 50.0 µM 35.1% | [2]; [7] -3% | [2]; [8] 19% | [2]; at 50.0 µM 13.4% | [3]; [7] -1% | [3]; [8] 42% | [3]; at 50.0 µM 10.7% | [4]; [7] 0% | [4]; [8] 22% | [4]; at 50.0 µM 16.2% | [5]; [7] -1% | [5]; [8] 34% | [5]; at 50.0 µM -0.8% | [6]; [7] -3% | [6]; [8] 46% | [6]; at 50.0 µM 28.9%

C=CCOC(=O)CCC(=O)N(CC)CC
active: [4]; at 50.0 µM 72.5%
inactive: [1]; [7] 4% | [1]; [8] -10% | [1]; at 50.0 µM -8.95% | [2]; [7] -1% | [2]; [8] 1% | [2]; at 50.0 µM -12.7% | [3]; [7] -6% | [3]; [8] -11% | [3]; at 50.0 µM -25.1% | [4]; [7] -7% | [4]; [8] 0% | [5]; [7] -2% | [5]; [8] 1% | [5]; at 50.0 µM -7.35% | [6]; [7] -2% | [6]; [8] -10% | [6]; at 50.0 µM -2.3%

O=[N+]([O-])c1ccc(CCCCc2ccc([N+](=O)[O-])cc2)cc1
inactive: [1]; [7] -5% | [1]; [8] -8% | [1]; at 50.0 µM -6.1% | [2]; [7] 3% | [2]; [8] -18% | [2]; at 50.0 µM 3% | [3]; [7] 2% | [3]; [8] -9% | [3]; at 50.0 µM -1.8% | [4]; [7] -2% | [4]; [8] -10% | [4]; at 50.0 µM -59.9% | [5]; [7] 13% | [5]; [8] 21% | [5]; at 50.0 µM 7.35% | [6]; [7] -10% | [6]; [8] -16% | [6]; at 50.0 µM 29%

Cc1ccc(-n2cc(-c3ccc(Cl)cc3)c3c(NN)ncnc32)cc1
inactive: [1]; [7] -20% | [1]; [8] 30% | [2]; [7] -11% | [2]; [8] 65% | [3]; [7] -8% | [3]; [8] 61% | [4]; [7] -20% | [4]; [8] 37% | [5]; [7] -19% | [5]; [8] 53% | [6]; [7] -14% | [6]; [8] 65%
active: [1]; at 50.0 µM 85.7% | [2]; at 50.0 µM 87.6% | [3]; at 50.0 µM 87.5% | [4]; at 50.0 µM 90.3% | [5]; at 50.0 µM 87.7% | [6]; at 50.0 µM 76.6%

Source: PubChem BioAssay (NCI)
